# Measured values: PubChem BioAssay
# Activity calls are given as the source filed them.
# Assays:
# [1] = compound effects on lung adenocarcinoma cell viability – A549, calcein-AM fluorescence, 48 h, basal, profiling panel (AID 1162); details: higher = more signal; also: test concentration not given here
# [2] = compound effects on differentiated 3T3-L1 adipocyte viability – cell-based, 3T3-L1 adipocytes, calcein-AM fluorescence, 48 h, basal, profiling panel (AID 1163); details: 3T3-L1 adipocytes viability, higher = more signal; also: test concentration not given here
# [3] = compound effects on hepatocellular carcinoma cell viability – HepG2, calcein-AM fluorescence, 48 h, basal, profiling panel (AID 1164); details: higher = more signal; also: test concentration not given here
# [4] = compound effects on multiple myeloma cell viability – MM1S, calcein-AM fluorescence, 48 h, basal, profiling panel (AID 1165); details: higher = more signal;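 also: viability of MM1S multiple myeloma cells under basal unstimulated conditions; test concentration not given here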
# [5] = calcein-AM signal in unstimulated myeloma cells – cell-based, calcein-AM fluorescence, 48 h, PK04 Diversity Set, profiling panel (AID 1166); details: RPMI8226 myeloma viability, higher = more signal;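 also: cells grown under basal conditions without added stimulus; test concentration not given here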
# [6] = JC-1 mitochondrial signal, unstimulated HepG2 cells – cell-based, JC-1 fluorescence, 24 h, 100 nL compound, profiling panel (AID 1167); details: HepG2 mitochondrial potential, higher = more signal; also: test concentration not given here
# [7] = JC-1 mitochondrial signal, unstimulated adipocytes – cell-based, JC-1 fluorescence, 3T3-L1 adipocytes, 24 h, 100 nL compound, profiling panel (AID 1168); details: JC-1 mitochondrial fluorescence, higher = more signal, called active from +8 up or from −8 down; also: test concentration not given here
# [8] = JC-1 mitochondrial signal, unstimulated myeloma cells – cell-based, JC-1 fluorescence, RPMI8226, 24 h, 100 nL compound, profiling panel (AID 1169); details: JC-1 mitochondrial potential fluorescence, higher = more signal; also: test concentration not given here
# [9] = JC-1 mitochondrial signal, unstimulated MM1S myeloma – cell-based, JC-1 fluorescence, 24 h, 100 nL compound, profiling panel (AID 1170); details: MM1S mitochondrial potential, higher = more signal; also: test concentration not given here
# [10] = resazurin metabolic signal in A549 cells – cell-based, resazurin fluorescence, 24 h, PK04 Diversity Set, profiling panel (AID 1171); details: A549 viability, higher = more signal, called active from +8 up or from −8 down; also: test concentration not given here
# [11] = resazurin metabolic signal in HepG2 cells – cell-based, resazurin fluorescence, 24 h, PK04 Diversity Set, profiling panel (AID 1172); details: HepG2 viability, higher = more signal; also: test concentration not given here
# [12] = budding yeast growth changes without added modifier – OD600, strain BY4716, 24 h, basal condition, primary screen (AID 1173); details: S. cerevisiae BY4716 growth, OD600, 24 h; higher = more signal, called active from +8 up or from −8 down
# [13] = viability profiling in MM1S myeloma cells – cell-based, resazurin fluorescence, basal, 24 h, PK04 Diversity Set, profiling panel (AID 1174); details: higher = more signal, called active from +8 up or from −8 down; also: test concentration not given here
# [14] = molecular target: Dihydroorotate dehydrogenase (quinone), mitochondrial (Plasmodium falciparum (isolate 3D7)) (UniProt Q08210); assay: inhibition of P. falciparum DHODH – biochemical, C-terminal His tag, absorbance 600 nm, primary screen (AID 1175); details: PfDHODH enzyme, DCIP absorbance 600 nm; higher = more signal, called active from +8 up or from −8 down;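 also: recombinant parasite enzyme with a five histidine tag at its C terminus; test concentration not given here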
# [15] = growth modulation of vineyard yeast isolate – strain RM11-1a, OD600, basal, 24 h, primary screen (AID 1177);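 also: cultures grown under basal conditions with no added stressor; test concentration not given here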; details: S. cerevisiae RM11-1a growth, OD600, 24 h; higher = more signal, called active from +8 up or from −8 down
# [16] = growth of efflux-deficient E. coli DRC39 – strain DRC39, OD650, 24 h, E. coli filamentation inducers, primary screen (AID 1178);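 also: growth measured as culture turbidity by optical density at 650 nm; test concentration not given here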; details: E. coli DRC39 acrAB, higher = more signal, called active from +8 up or from −8 down
# [17] = growth of efflux-deficient E. coli DRC39 – strain DRC39, OD650, 48 h, E. coli filamentation inducers, primary screen (AID 1179);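 also: screen aims at cell division blockers that make cells filament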; details: E. coli DRC39 delta-acrAB growth, higher = more signal, called active from +8 up or from −8 down
# [18] = viability profiling in RPMI8226 myeloma cells – cell-based, resazurin fluorescence, basal, 24 h, PK04 Diversity Set, profiling panel (AID 1180); details: higher = more signal;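 also: RPMI8826 multiple myeloma cell line at 5000 cells per well; test concentration not given here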
# [19] = molecular target: E3 ubiquitin-protein ligase XIAP (Homo sapiens) (UniProt P98170); assay: small molecules binding XIAP protein – biophysical, small-molecule microarray, fluorescence 635 nm, primary screen (AID 1181); details: higher = more signal;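 also: score merges 667 nm emission and signal to noise over triplicate slides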
# E3 ubiquitin-protein ligase XIAP (Homo sapiens), sequence (P98170 whole entry, looked up): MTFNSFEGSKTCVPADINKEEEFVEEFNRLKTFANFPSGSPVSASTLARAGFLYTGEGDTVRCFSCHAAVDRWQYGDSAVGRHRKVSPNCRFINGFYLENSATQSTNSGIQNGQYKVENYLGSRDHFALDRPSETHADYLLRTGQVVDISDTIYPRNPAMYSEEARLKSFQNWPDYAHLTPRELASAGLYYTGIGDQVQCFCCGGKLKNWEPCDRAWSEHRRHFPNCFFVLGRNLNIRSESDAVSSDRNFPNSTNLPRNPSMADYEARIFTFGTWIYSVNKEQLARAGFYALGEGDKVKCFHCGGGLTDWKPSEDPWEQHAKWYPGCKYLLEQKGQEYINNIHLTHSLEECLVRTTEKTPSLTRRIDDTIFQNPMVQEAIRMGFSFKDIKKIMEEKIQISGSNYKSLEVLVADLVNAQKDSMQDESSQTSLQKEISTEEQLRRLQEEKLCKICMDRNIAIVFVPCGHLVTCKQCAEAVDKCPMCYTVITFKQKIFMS
# Dihydroorotate dehydrogenase (quinone), mitochondrial (Plasmodium falciparum (isolate 3D7)), sequence (Q08210 whole entry, looked up): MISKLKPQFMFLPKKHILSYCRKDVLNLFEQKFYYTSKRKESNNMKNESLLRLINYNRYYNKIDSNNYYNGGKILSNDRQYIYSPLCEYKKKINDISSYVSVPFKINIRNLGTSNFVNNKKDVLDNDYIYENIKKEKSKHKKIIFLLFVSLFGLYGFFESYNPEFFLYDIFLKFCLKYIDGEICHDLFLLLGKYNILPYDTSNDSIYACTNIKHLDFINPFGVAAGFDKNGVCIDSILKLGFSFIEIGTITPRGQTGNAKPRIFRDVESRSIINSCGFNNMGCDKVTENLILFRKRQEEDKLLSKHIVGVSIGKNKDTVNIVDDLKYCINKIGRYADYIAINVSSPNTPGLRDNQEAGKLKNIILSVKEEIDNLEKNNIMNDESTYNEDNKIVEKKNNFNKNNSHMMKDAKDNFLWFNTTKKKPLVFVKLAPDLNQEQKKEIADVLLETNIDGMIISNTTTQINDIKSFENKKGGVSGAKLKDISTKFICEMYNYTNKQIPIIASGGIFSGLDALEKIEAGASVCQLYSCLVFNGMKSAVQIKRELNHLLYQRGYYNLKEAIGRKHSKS
Structure (SMILES),z-score [1],z-score [2],z-score [3],z-score [4],z-score [5],z-score [6],z-score [7],z-score [8],z-score [9],z-score [10],z-score [11],z-score [12],z-score [13],composite z-score [14],z-score [15],z-score [16],z-score [17],z-score [18],composite z-score [19]
CCN1C(C)=C(C(=O)OC)[C@@H](c2ccccc2)N2C(=O)[C@](O)(C(=O)OC)[C@@H](c3ccccc3)C(C(=O)c3ccccc3)=C12,0.804,0.439,0.534,0.144,-0.623,4.64,0.454 (inactive),-0.602,0.229,2.64 (inactive),2.22,-3.46 (inactive),1.06 (inactive),0.208 (inactive),-0.785 (inactive),1.55 (inactive),1.39 (inactive),1.57,-0.101
CO[C@H]1COC(=O)CC=C[C@H](C)COC(=O)[C@@H](OCc2ccccc2)C=C[C@@H]1C,-0.696,-0.886,0.806,0.178,-1.73,0.96,0.877 (inactive),0.103,0.398,0.0283 (inactive),-0.103,-0.348 (inactive),1.46 (inactive),-2.5 (inactive),-1.22 (inactive),0.566 (inactive),0.171 (inactive),0.627,-0.22
CO[C@H]1COC(=O)[C@H](C)NC(=O)CC=C[C@@H](C)[C@H](NS(=O)(=O)c2ccc(C)cc2)COC(=O)[C@@H](OCc2ccccc2)C=C[C@@H]1C,0.0987,0.901,0.0331,-0.31,0.102,1.04,0.315 (inactive),-0.729,1.02,0.559 (inactive),0.618,0.156 (inactive),1.03 (inactive),0.604 (inactive),1.25 (inactive),0.292 (inactive),0.104 (inactive),0.775,-0.0123
CO[C@H]1COC(=O)CC=C[C@@H](C)COC(=O)[C@@H](C)NC(=O)CC=C[C@@H]1C,0.43,0.688,1.37,0.344,0.615,1.24,1.87 (inactive),-0.258,1.52,0.372 (inactive),0.931,-2.02 (inactive),1.13 (inactive),-0.0214 (inactive),-4.97 (inactive),0.236 (inactive),-1.28 (inactive),0.181,-0.216
COCCOC(=O)N1C(=O)[C@@]2(c3cc(C#CCCO)ccc31)[C@H](C(=O)N1CCCCCCC1)[C@H]1C(=O)O[C@H](c3ccccc3)[C@H](c3ccccc3)N1[C@@H]2c1ccc(O)cc1,1.53,0.843,1.87,0.555,-0.479,0.538,2.37 (inactive),-1.04,0.0272,0.641 (inactive),0.801,-1.74 (inactive),1.14 (inactive),0.138 (inactive),-2.75 (inactive),0.561 (inactive),1.43 (inactive),0.613,0.144
C[C@H]1NC(=O)[C@@H](C)NC(=O)[C@@]23C(=O)N[C@@H](Cc4ccccc4)C2[C@H](C)[C@@]2(C)O[C@H]2C3/C=C/C/C=C\CNC1=O (stereo not given in full),0.0575,0.43,0.205,-0.0933,-0.0009,1.24,0.408 (inactive),-0.266,1.66,0.381 (inactive),0.0975,-0.811 (inactive),1.02 (inactive),0.254 (inactive),0.776 (inactive),2.33 (inactive),1.58 (inactive),1.02,-0.198
CO[C@H]1COC(=O)[C@@H](Cc2ccccc2)NC(=O)[C@@H](C)COC(=O)CC=C[C@@H]1C,0.899,0.172,0.662,0.221,0.373,0.606,0.0117 (inactive),0.175,0.662,1.2 (inactive),0.344,-1.14 (inactive),1.1 (inactive),0.0602 (inactive),-0.213 (inactive),1.24 (inactive),0.639 (inactive),0.763,0.785
COc1ccc([Si](C)(C)[C@H]2[C@H](CCO)O[C@@]3(C(=O)N(Cc4ccc(N5CCCCC5=O)cc4)c4ccccc43)[C@@H]2C)cc1,-0.124,0.705,-0.263,-2.59,-0.628,1.05,1.04 (inactive),-0.48,-0.119,-2.32 (inactive),-1.69,-1.07 (inactive),-7.58 (inactive),-5.37 (inactive),2 (inactive),2.18 (inactive),-0.0822 (inactive),-2.73,0.0223
CCN1C(C)=C(C(=O)OC)[C@@H](c2ccccc2)N2C(=O)[C@@]3(C(=O)OC)O[C@@]12[C@@H]1C(=O)N(c2ccccc2)C(=O)[C@@H]13,0.0365,1.67,-0.805,0.871,-0.892,0.564,1.17 (inactive),1.22,0.0907,0.677 (inactive),0.392,-1.07 (inactive),0.839 (inactive),0.295 (inactive),-0.85 (inactive),-0.631 (inactive),-0.21 (inactive),1.21,-0.18
COc1cc([C@@H]2N[C@H](C(=O)O)Cc3c2[nH]c2ccccc32)cc(OC)c1OC,0.937,1.05,-0.793,-0.0434,0.407,-0.737,-0.135 (inactive),-0.663,0.639,0.455 (inactive),0.384,-0.61 (inactive),1.39 (inactive),-1.7 (inactive),-0.8 (inactive),-0.105 (inactive),0.197 (inactive),1.03,-0.227
